Measurements as given in PubChem BioAssay AID802 (Columbia University Molecular Screening Center, 2007).
Hit rate of the full screen: of about 95,000 compounds, about 460 (0.48%) were called active. This is one part of a sample in which actives are shown more often than they occur. Unmarked numbers belong to inactive results.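 Rule for the calls: active = inhibition above the batch mean plus 3 SD, with images confirmed as a hit by eye (cut at about 37% in these data); inconclusive = inhibition above that limit but hit not confirmed in images; inactive = inhibition not above that limit.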

test: inhibitors of TNFa-induced VCAM1 expression, primary screen, imaging, HUVEC, TNFa stimulus, immunofluorescence (AID 802); conditions: HUVEC TNFa-induced VCAM-1 immunofluorescence, high-content imaging; at 2 µM; hits give high values;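 note: 0% = TNF-stimulated DMSO wells and 100% = unstimulated control wells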

| Structure (SMILES) | inhibition |
| --- | --- |
| CCCN(Cc1cc2cccc(C)c2[nH]c1=O)S(C)(=O)=O | -13.9% |
| Cc1cc(C)cc(OCC(=O)Nc2nc3ccc([N+](=O)[O-])cc3s2)c1 | 21.3% |
| COc1cc(C(=O)N2CCN(C/C=C/c3ccccc3)CC2)cc(OC)c1C | -10.4% |
| CCc1nnc(NC(=O)CSc2nc3ccccc3c(=O)n2CCCOC)s1 | 1.6% |
| CCOc1ccccc1NC(=O)c1cccnc1 | -0.4% |
| Cc1ccc(NC(=S)NC2CCCC2)cc1 | -15% |
| CC1CC(C)CN(S(=O)(=O)c2cccc(C(=O)N3C(=O)c4cccc(N)c4C3=O)c2)C1 (stereo not drawn) | -20.1% |
| CCOC(=O)N1CCN(C(=O)COc2ccc(Cl)cc2C)CC1 | 92.1% (active) |
| CN(C)c1ccnc(Oc2ccc(F)cc2)c1C#N | -15.3% |
| Cc1nnc(NC(=O)CSc2nc(C3CCCCC3)nc3ccccc23)s1 | -0.5% |
| Cc1ccc(-c2csc(NC(=O)Cc3cccs3)n2)cc1C | 1.5% |
| O=C(Nc1ncc2c(n1)CC(c1ccco1)CC2=O)c1ccc(Cl)cc1 (stereo not drawn) | 91.4% (active) |
| O=C(CSc1ncnc2c1cnn2CCc1ccccc1)Nc1ccc(F)cc1 | 1.7% |
| Cc1cc2cc3c(cc2nc1SCC(=O)Nc1c(C)cccc1C)CCC3 | 6% |
| C=CCOC(=O)C1=C(C)NC(C)=C(C(=O)OCC=C)C1c1cccs1 | 3.8% |
| Cc1cccc(S(=O)(=O)CC(=O)Nc2nc(-c3ccccc3)cs2)c1 | -5.3% |
| Cc1cc(C)c2c(-n3cccc3)c(NC(=O)OCc3ccccc3)sc2n1 | 25.4% |
| CCNC(=O)c1sccc1-n1cccc1 | 32% |
| S=C(NCc1cccs1)Nc1ccc(Cl)cc1 | -27.9% |
| CCOC(=O)c1ccc(NC(=O)CS(=O)(=O)c2cn(CC)c3ccccc23)cc1 | 7% |
| O=C(Nc1ccccc1)c1ccccc1NC(=O)C(F)(F)F | -10.4% |
| O=C(Cn1ccc([N+](=O)[O-])n1)NCc1cccs1 | 7.9% |
| CC(C)C(=O)N1CCN(c2nc(-c3ccccc3)c3c(c2C#N)CC(C)(C)OC3)CC1 | 36.7% (active) |
| Cc1ccc(NC(=S)Nc2ncccc2C)c(C)c1 | 2.5% |
| O=C(Nc1ccccc1)c1nnsc1S(=O)(=O)c1ccc(Cl)cc1 | 59.3% (active) |

| Structure (SMILES) | inhibition |
| --- | --- |
| COc1ccccc1CNC(=O)c1ccc(SC)cc1OC | 18.6% |
| CC1=NN(Cc2ccccc2)C(=O)/C1=C/c1ccc(N(C)C)cc1 | 3.7% |
| C/C(=C\C(=O)c1cccnc1)Nc1ccc(C)c(C)c1 | 89.1% (active) |
| COc1ccc(C(F)(F)F)cc1N/C=C\c1nnnn1-c1ccc(C)cc1 | 16.2% |
| Cc1ccccc1CS(=O)(=O)CC1(O)CCN(C(=O)c2cccc(C(F)(F)F)c2)CC1 | -2% |
| COc1ccc(Nc2ncc(C(=O)N3CCN(c4ccccc4OC)CC3)c3ccccc23)cc1 | 26.1% |
| CCOc1ccc(NC(=O)CCS(=O)(=O)c2ccc3c(c2)CCCN3C(=O)CC)cc1 | 0.8% |
| O=C1CSC(c2cccc(F)c2)N1c1ccc(O)cc1 (stereo not drawn) | -1.8% |
| Cc1ccc(C(=O)c2c(NC(=O)c3ccncc3)sc3c2CCCC3)cc1 | 3% |
| Cc1ccc(Nc2nc(C)cc(C)c2C(N)=O)cc1 | 7.1% |
| COc1cc(CC(=O)NCc2cccs2)cc(OC)c1OC | 4.1% |
| COc1ccccc1/C=C/C1=NC(=C\N(C)C)/C(=O)O1 | 5.1% |
| Cc1ccc2c(c1)-c1c(ssc1=S)C(C)(C)N2C(=O)CN1C(=O)c2ccccc2C1=O | -19.4% |
| CCCCNC(=O)CSc1nc2n[nH]c(C)c2c(=N)n1-c1cccc(Cl)c1C | 10.7% |
| O=C(Nc1cc2c3c(c1)C1CCCC1CN3CC1CCCC21)c1ccc([N+](=O)[O-])cc1 (stereo not drawn) | 3% |
| CSc1nc(N(C)NC(=O)c2cccc(C)c2)c2ccccc2n1 | 83.3% (active) |
| Cc1nnc(SCc2nc3ccccc3nc2C)s1 | -5.5% |
| CCOc1ccc(-n2c(N)c(C(=O)NCC3CCCO3)sc2=S)cc1 (stereo not drawn) | -3.3% |
| O=[N+]([O-])c1ccc(NCCCN2CCOCC2)c(Cl)c1 | -2.6% |
| Cc1ccc(C2C(C#N)C(C#N)N3CCCN23)cc1 (stereo not drawn) | -8% |
| CCOC(=O)N1CCN(C(c2cccnc2)c2ccc3cccnc3c2O)CC1 (stereo not drawn) | 9.9% |
| Cc1cc(NC(=O)CSc2nc(C(C)C)nc3sc4c(c23)CCC(C)C4)no1 (stereo not drawn) | 18.6% |
| NC(=O)COc1ccc(/C=N/NC(=O)C2CCCN2S(=O)(=O)c2ccc(Cl)cc2)cc1 (stereo not drawn) | 17.1% |
| CCN(CC)CCn1c(=S)[nH]c2ncccc2c1=O | 11% |
| Cc1ccc(C)c(N2C(=O)CS/C2=N\NC(=O)c2ccccc2Cl)c1 | 10.4% |

| Structure (SMILES) | inhibition |
| --- | --- |
| CCOC(=O)N1CCN(C(=O)COc2ccc(Br)cc2)CC1 | -1.9% |
| CC(=O)c1cn(CCCCCCCCCCn2cc(C(C)=O)c(=O)[nH]c2=O)c(=O)[nH]c1=O | 5.5% |
| Cc1cc(C)n(-c2cc(Oc3ccccc3)ncn2)n1 | 13.4% |
| CC(C)(C)OC(=O)c1c(N)n(CCCN2CCCC2=O)c2nc3ccccc3nc12 | -22.1% |
| O=C(NC(Nc1nc2ccc([N+](=O)[O-])cc2s1)(C(F)(F)F)C(F)(F)F)c1ccccc1 | 88.1% (active) |
| O=C(Cn1cnc2ccccc2c1=O)NCC1COc2ccccc2O1 (stereo not drawn) | 0.5% |
| O=S(=O)(Cc1cc(Sc2ccccc2)nc(-c2ccccc2)n1)c1ccccc1 | -28.4% |
| O=C(O)c1cccnc1NC1CCCC1 | -5.2% |
| COCCNC(=O)c1onc(CSc2cccc(C)c2)c1C(=O)O | 13.5% |
| COc1cc(NS(=O)(=O)c2ccc(N/C=C(\C=O)c3nc4cc(Cl)ccc4o3)cc2)nc(OC)n1 | -2.6% |
| O=C(c1ccc2c(c1)OCCO2)C1CCN(S(=O)(=O)c2cccc(F)c2)CC1 | -12.7% |
| Cc1ccc(C2(C(F)(F)F)N=C3Sc4cc(C)cc(C)c4N3C(=O)N2)cc1 (stereo not drawn) | 7.1% |
| Cc1ccc(F)cc1NC(=O)c1ccc2c(c1)OCO2 | 96.8% (active) |
| COc1ccc(N2CCN(Cc3cc(=O)oc4ccc5ccccc5c34)CC2)cc1 | 9.8% |
| COc1ccc(C(C(=O)NCc2ccccc2)N(Cc2cccs2)C(=O)c2cnccn2)cc1 (stereo not drawn) | 2.9% |
| Cc1cccc(-n2cnc(C(=O)Nc3cccnc3)c2)n1 | -5.1% |
| O=C(CS(=O)(=O)c1cn(Cc2cccc(F)c2)c2ccccc12)N1CCCCC1 | 50.1% (active) |
| CCOC(=O)C(=O)Nc1nc(-c2ccccc2)c(CC)s1 | 4.9% |
| CCC(=O)Nc1ccc2nc(C)n(Cc3ccccc3Cl)c(=O)c2c1 | -5.1% |
| Nc1cc(=O)nc(SCc2ccccc2)n1Cc1ccco1 | 95% (active) |
| COc1ccc(NC(=O)/C(Cl)=C(/Cl)S(=O)Cc2ccc(C)cc2)cn1 (stereo not drawn) | 90.4% (active) |
| COC(=O)C1=C(Nc2ccc(OC)cc2)C=C(C)C(C(=O)OC)C1c1ccc(C)cc1 (stereo not drawn) | -3.9% |
| CCOc1ccc(C(=O)NC2CCN(C(=O)Nc3ccccc3OC)CC2)cc1 | -14.1% |
| Cc1ccc(-c2nc3ccccc3[nH]2)cc1N | 4.2% |
| O=C(c1ccccn1)c1ncc(C(F)(F)F)cc1Cl | 2.2% |

| Structure (SMILES) | inhibition |
| --- | --- |
| COc1ccc(CC(=O)Nc2ccc(-c3nnc(-c4ccc(C)cc4)o3)cc2)cc1 | -1.2% |
| Cn1c(NN)nc2sc3c(c2c1=O)CCC3 | 27.5% |
| Cc1ccccc1NC(=S)Nc1cccc([N+](=O)[O-])c1 | -16.9% |
| COc1cccc(NC(=O)Cc2ccc(C)cc2)c1 | 3.7% |
| C=CCn1c(SCC(=O)c2ccc(Br)cc2)nnc1C(C)NC(=O)Cc1ccc(OC)cc1 (stereo not drawn) | 12.4% |
| COc1ccc(CN(C(=O)CSc2nnc(-c3ccc(OC)c(OC)c3)o2)c2ccc(F)cc2)cc1 | 17.6% |
| Cc1cc(NC(=O)CS(=O)(=O)c2cn(C)c3ccccc23)no1 | 28.9% |
| O=c1c([N+](=O)[O-])cc(C(F)(F)F)cn1Cc1cccc(Cl)c1 | 3.2% |
| O=C(/C=C/Nc1ccccc1)c1cnc(-c2ccccc2)s1 | -1.5% |
| CC(O)CN(Cc1ccc(Cl)cc1)CC(C)O (stereo not drawn) | -2.6% |
| CCCOC(=O)c1[nH]c2c(c1C)C(=O)CC(c1cccs1)C2 (stereo not drawn) | 65% (active) |
| COc1cccc(-c2nnc(SCCOc3ccc4c(C)cc(=O)oc4c3)o2)c1 | 0.7% |
| COc1cccc(CNc2nc3nc4c(c(=O)n3[nH]2)CCC4)c1 | 15.2% |
| O=C(Cc1ccc(-n2c(=O)[nH]c3ccccc3c2=O)cc1)N1CCN(c2cccc(Cl)c2)CC1 | 1.3% |
| CC(=O)c1cccc(NC(=O)C2CCCN2S(=O)(=O)c2cccc3nsnc23)c1 (stereo not drawn) | -0.5% |
| O=C1Cc2ccccc2Sc2ccc(Cl)cc21 | 10% |
| O=C(NCCCN1CCOCC1)c1cnn2c(-c3ccccc3)cc(-c3ccccc3)nc12 | 12% |
| Cc1ccc(SCC(=O)c2cc(C)c(OC(=S)N(C)C)c(C)c2)cc1 | 8.8% |
| CCn1nccc1C(=O)Nc1ccc(Cl)c(Cl)c1 | 2.3% |
| O=S(=O)(c1cccc(S(=O)(=O)N2CCC(n3nnc4ccccc43)CC2)c1)N1CCCCC1 | -12.3% |
| Cc1cccc2c(=O)n3c(nc12)CCCCC3 | 13.3% |
| CCOc1ccccc1N=C1NC(=O)CS1 | -6.9% |
| Cn1c2c(c(=O)n(C)c1=O)[C@@H]1c3c(ccc4ccccc34)OC[C@@H]1CO2 | -9% |
